Results as given in PubChem BioAssay (NCATS).
Inconclusive results are not listed. The source made the active and inactive calls. Calls come from the whole dose curve; as a rule, active = well fitted inhibition curve with a large enough effect; inconclusive = small, poorly fitted or top-dose-only effect; inactive = flat fitted curve, though single readings scatter.

Experiments:
Test in all cases: qHTS profiling for inhibitors of Plasmodium falciparum proliferation (AID 504749); note: nearly all actives have a fitted effect of over 60% in size
Details in all cases: P. falciparum in erythrocytes, SYBR Green DNA, 72 h; series mostly up to 28.7 µM
DIV30 = test system: DIV30
How it was run: (§1)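 P. falciparum-infected erythrocytes (0.3% parasitemia, 2.5% hematocrit) incubated with compound 72 h at 37 C, 5% CO2. Parasite DNA detected by SYBR Green after lysis, overnight at room temperature; normalised to 0.29 uM artemisinin and DMSO.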

Dd2 = test system: Dd2
How it was run: as §1

ECU = test system: ECU
How it was run: as §1

FAB9 = test system: FAB9
How it was run: as §1

GB4 = test system: GB4
How it was run: as §1

HB3 = test system: HB3
How it was run: as §1

ICS = test system: ICS
How it was run: as §1

JCK = test system: JCK
How it was run: as §1

N140 = test system: N140
How it was run: as §1

P93_24 = test system: P93_24
How it was run: as §1

P94_40 = test system: P94_40
How it was run: as §1

PAD = test system: PAD
How it was run: as §1

PC15 = test system: PC15
How it was run: as §1

PC26 = test system: PC26
How it was run: as §1

PC49 = test system: PC49
How it was run: as §1

SC27B = test system: SC27B
How it was run: as §1

TAB109 = test system: TAB109
How it was run: as §1

TAB113 = test system: TAB113
How it was run: as §1

TAB165 = test system: TAB165
How it was run: as §1

DIV17 = test system: DIV17
How it was run: as §1

Measured: Potency
Potency is the fitted concentration of half-maximal effect.

CC1(COc2ccc(CC3SC(=O)NC3=O)cc2)CCCCC1 (stereo unspecified)
not listed: DIV17
inactive: all other assays above

CCN(CC)CCOc1ccc2c(c1)C(=O)c1cc(OCCN(CC)CC)ccc1-2
active: DIV17 9.53 µM | Dd2 12.6 µM | ECU 8.91 µM | GB4 12 µM | HB3 11.2 µM | P93_24 11.2 µM | PC26 9.53 µM | TAB109 5.01 µM | TAB113 11.2 µM

CN(CCCN1c2ccccc2CCc2ccccc21)CC(=O)c1ccc(Cl)cc1
inactive: FAB9
active: DIV17 4.78 µM | Dd2 7.08 µM | ECU 10 µM | HB3 12.6 µM | ICS 2 µM | N140 7.94 µM | P93_24 11.2 µM | P94_40 8.91 µM | PAD 12.6 µM | PC15 10 µM | SC27B 10 µM | TAB109 7.94 µM | TAB113 10 µM | TAB165 8.91 µM

CN1CCC[C@@H]1CCO[C@](C)(c1ccccc1)c1ccc(Cl)cc1
active: DIV17 6.75 µM | ICS 10 µM
inactive: DIV30 | ECU | FAB9 | HB3 | JCK | P94_40 | PAD | PC26 | SC27B | TAB113

CCN(CC)CCOc1ccccc1C(=O)CCc1ccccc1
active: DIV17 7.57 µM | Dd2 4.47 µM
inactive: ECU | FAB9 | HB3 | JCK | PAD | PC49 | TAB113

CCOCCn1c(N2CCCN(C)CC2)nc2ccccc21
active: DIV17 7.57 µM
inactive: ECU | FAB9 | HB3 | JCK | N140 | P93_24 | P94_40 | SC27B | TAB113 | TAB165

COc1ccc2c(c1)c1c3n2CCN(C)C3=NCC1
not listed: DIV17
inactive: all other assays above

N/C(=N\N=C\c1ccc(Cl)cc1)N/N=C/c1ccc(Cl)cc1
active: ICS 2.24 µM | SC27B 12.6 µM | TAB109 6.31 µM | TAB165 3.98 µM
inactive: DIV17 | DIV30 | PC26 | PC49

CC(=O)Nc1ccc(S(=O)(=O)Nc2ccc([N+](=O)[O-])cc2)cc1
not listed: DIV30
inactive: all other assays above

CCCCCCCCCCCCCC(=O)OC(C)C
not listed: DIV30
inactive: all other assays above

NCCNc1cccc2ccccc12
active: DIV17 15.1 µM
not listed: Dd2 | GB4 | ICS | P93_24 | SC27B | TAB113
inactive: all other assays above

CN(C)CCC[C@@]1(c2ccc(F)cc2)OCc2cc(C#N)ccc21
not listed: Dd2 | TAB165
inactive: all other assays above

OC(C#CCN1CCCC1)(c1ccccc1)c1ccccc1
inactive: FAB9 | HB3 | JCK | PC15
active: DIV17 13.5 µM | Dd2 8.91 µM | GB4 6.75 µM | N140 11.2 µM | TAB165 11.2 µM

CC(=O)Nc1ncc([N+](=O)[O-])s1
not listed: DIV17
inactive: all other assays above

CC(C)(C)CC(C)(C)c1ccc(O)c(-n2nc3ccccc3n2)c1
inactive: DIV30 | JCK | PC26
active: DIV17 13.5 µM | Dd2 12.6 µM | GB4 16.9 µM | HB3 11.2 µM | ICS 5.01 µM | P93_24 10 µM | PC49 10 µM | SC27B 11.2 µM | TAB113 10 µM | TAB165 12.6 µM

NC1CCN(c2nc3c(cc2F)c(=O)c(C(=O)O)cn3-c2ccc(F)cc2F)C1 (stereo unspecified)
inactive: DIV17 | DIV30 | FAB9 | JCK | PAD | PC15 | PC26 | SC27B

O=C(O)C1(C(=O)O)CCC1.[NH2-].[NH2-].[Pt+2]
active: HB3 10 µM
not listed: Dd2 | ICS
inactive: all other assays above

CCCCc1cc2ccccc2c(OCCN(C)C)n1
not listed: Dd2 | GB4 | ICS
inactive: all other assays above
